Measurements taken from PubChem BioAssay (NCI).
This is part of a sample that, as a whole, favours compounds with a hit. Of some 83,000 tested, about 20% had one in any assay.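 Note: values are percent growth. 100 is the growth of untreated cells, values between 100 and 0 indicate rising inhibition; between -100 and 0 indicates cell death.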 Unmarked numbers belong to inactive results. Calls of active or inactive are those of the source. Rule for the calls: active = growth percent below 10; inactive = the rest.

How the values were obtained:
Assay in all cases: NCI-60 one-dose screen, 48 h (100 = growth as untreated, 0 = no growth, -100 = all killed)
HT29 colon = settings: 10 µM unless noted
SNB-75 CNS = settings: 10 µM unless noted
SNB-19 CNS = settings: 10 µM unless noted
U251 CNS = settings: 10 µM unless noted
PC-3 prostate = settings: 10 µM unless noted
SK-MEL-5 melanoma = settings: 10 µM unless noted
UACC-62 melanoma = settings: 10 µM unless noted
LOX IMVI melanoma = settings: 10 µM unless noted
SK-MEL-28 melanoma = settings: 10 µM unless noted
SK-MEL-2 melanoma = settings: 10 µM unless noted
EKVX NSCLC = settings: 10 µM unless noted
SN12C renal = settings: 10 µM unless noted
UO-31 renal = settings: 10 µM unless noted
ACHN renal = settings: 10 µM unless noted
CAKI-1 renal = settings: 10 µM
A498 renal = settings: 10 µM unless noted
CCRF-CEM leukemia = settings: 10 µM unless noted
MOLT-4 leukemia = settings: 10 µM unless noted
TK-10 renal = settings: 10 µM unless noted

Compound | growth (HT29 colon) | growth (SNB-75 CNS) | growth (SNB-19 CNS) [%] | growth (U251 CNS) | growth (PC-3 prostate) | growth (SK-MEL-5 melanoma) | growth (UACC-62 melanoma) | growth (LOX IMVI melanoma) | growth (SK-MEL-28 melanoma) | growth (SK-MEL-2 melanoma) | growth (EKVX NSCLC) | growth (SN12C renal) | growth (UO-31 renal) | growth (ACHN renal) | growth (CAKI-1 renal) | growth (A498 renal) | growth (CCRF-CEM leukemia) | growth (MOLT-4 leukemia) | growth (TK-10 renal)
CCN(CC)CCN1C(=O)c2c(c3c4ccccc4[nH]c3c3[nH]c4ccccc4c23)C1=O | 46.5% | 80% | 80.3 | 87.9% | 82.5% | 94.3% | 87.2% | 82.3% | 96.3% | 101% | 80.3% | 79.1% | 71.3% | 62% | 87.9% | 67.7% | 78.8% | 34.8% | –
C#C[C@@]1(O)[C@@H](CO)O[C@@H](n2cc(C(F)(F)F)c3c(N)ncnc32)[C@@H]1O | 0.254% (active) | -54.8% (active) | 10.7 | 6.37% (active) | 14% | -65.5% (active) | -1.29% (active) | -23.6% (active) | 28.1% | -52.9% (active) | 5.12% (active) | 9.05% (active) | -35.4% (active) | – | – | -84.3% (active) | 5.1% (active) | -8.68% (active) | 12.5%
O=C1OC(N(Cc2ccc(Cl)cc2)c2ccccc2)c2ccccc21 (configuration not stated) | 87.4% | 115% | 96.7 | 100% | 98.2% | 101% | 93.9% | 98.9% | 111% | 94.4% | 102% | 94.6% | 94.5% | 108% | 103% | 90.1% | 92.2% | 81.9% | –
CC(=S)Nc1ccccc1 | 94.3% | 87.3% | 97.8 | 96.2% | 84.9% | 98% | 96.8% | 91.2% | 112% | 97.3% | 87.3% | 92.9% | 81.5% | 97.4% | – | – | 102% | 103% | 109%
N#CC1=C(N)Oc2c(ccc3ccccc23)C1c1cc(=O)oc2ccc(Cl)cc12 (configuration not stated) | 6.85% (active) | 20.2% | 33.4 | – | 18.2% | 28.3% | 36.5% | 42% | 62.9% | 43.6% | 44.5% | 47.5% | 50.9% | 50.8% | – | 23.4% | 18.6% | 20.8% | 71.4%
NC(N)=N/N=C/c1ccc([N+](=O)[O-])cc1 | 105% | 83.4% | 109 | 105% | 94.5% | 100% | 91.6% | 96% | 109% | 115% | 102% | 96.7% | 82.6% | 106% | – | 79.7% | – | 97.5% | 112%
CC(CCC(=O)O)[C@H]1CCC2C3C(=O)C[C@@H]4CC(=O)CC[C@]4(C)C3CC(=O)[C@@]21C (some centres not stated) | 117% | 110% | 101 | 95% | 92.8% | 105% | 93.2% | 92.5% | 119% | 128% | 93.6% | 93.2% | 83.8% | – | 84.7% | – | 103% | 96.7% | 116%
COc1ccc(-c2c(NC(=O)Nc3ccc(Cl)c(C(F)(F)F)c3)cnn2-c2ccc(S(N)(=O)=O)cc2)cc1 | 24.8% | 65.7% | 21.5 | – | 9.52% (active) | 27% | 41.2% | 37.6% | 42.2% | -4.24% (active) | 61.6% | 51.4% | 50.9% | – | – | 26.8% | 8.88% (active) | 1.8% (active) | 30.9%
C=C1C(=O)O[C@H]2[C@H]1CC/C(COC(=O)CCCC(=O)OC/C1=C/CC[C@@]3(C)O[C@H]3[C@H]3OC(=O)C(=C)[C@@H]3CC1)=C\CC[C@@]1(C)O[C@@H]21 | -40% (active) | 93.3% | 67.6 | 48% | 55.2% | 33.4% | -18.7% (active) | -70.3% (active) | 8.77% (active) | 19.5% | 51.1% | 15.1% | 13.6% | – | – | 62.6% | -11.7% (active) | -19.1% (active) | 7.23% (active)
CCCCOc1c(N)cccc1C(=O)OCCN(CC)CC | 85.8% | 102% | 99.9 | 96.5% | 86.8% | 105% | 95.2% | 102% | 112% | 96.6% | 104% | 95.7% | 80.8% | – | – | 90.5% | 90.6% | 60.2% | 81.8%
O=C(NC(=S)Nc1ccc(Cl)cc1)c1ccccc1 | 87% | 94.9% | 105 | 96.4% | 105% | 102% | 85.5% | 106% | 96.2% | 108% | 78.7% | 98.4% | 83.1% | 101% | – | 103% | – | 72.8% | 117%
NS(=O)(=O)c1ccc(-n2nc(-c3ccc(Cl)cc3)ccc2=O)cc1 | 104% | 86% | 86.8 | 104% | 85.6% | 83.1% | 61.4% | 95.8% | 90.3% | 86.1% | 99.7% | 109% | 91.7% | – | – | 102% | 86.4% | 96.4% | 123%
CN(C)CC/C=C1\c2ccccc2Sc2ccc(Cl)cc21 | 30.6% | 52.4% | 85.2 | 49.5% | 65% | 34.1% | 47.1% | 53.6% | 55.9% | 89.6% | 78.6% | 48% | 41.3% | – | 52.7% | – | 59.4% | 44.8% | 75.8%
Fc1ccc(Nc2ncnc3ccc(-c4cn[nH]c4)cc23)cc1Cl | 60.6% | 40.5% | 68.6 | 61.8% | 47.3% | 40.4% | 60% | 49% | 69.3% | 45.3% | 22.4% | 56.8% | 45.6% | – | – | 7.79% (active) | – | 56.7% | –
c1ccc2c(c1)Oc1cccnc1-n1nccc1-2 | 99.7% | 88.8% | 103 | 100% | 89.7% | 95.7% | 84.7% | 96.3% | 102% | 121% | 104% | 101% | 101% | 99.7% | – | 87.2% | 104% | 109% | –
COc1ccc(-c2nn(-c3ccc(NC(=O)c4cc(Cl)cc(Cl)c4)cc3)cc2-c2ccncc2)cc1Cl | 8.22% (active) | 72.4% | 82.8 | 39.2% | 47.9% | 54.8% | 63.5% | 22.9% | 75.1% | 49.9% | 74.6% | 85% | 25% | 63.6% | 7.27% (active) | 50.9% | 54.8% | 18.9% | –
Cc1cc2c(cc1C)N(C(=O)CCl)CCN2C(=O)CCl | -73% (active) | -94% (active) | 39.6 | -84.3% (active) | -70.2% (active) | -97.6% (active) | – | -89.3% (active) | -49.5% (active) | -68.1% (active) | -23% (active) | -38.4% (active) | -81.5% (active) | -81.6% (active) | – | 85% | -28.8% (active) | 1.2% (active) | -96.9% (active)
O=C(Nc1ccc(-n2ccc3c(NC(=O)c4ccccc4)ncnc32)cc1)c1cccc(C(F)(F)F)c1 | 22% | 63.9% | 57.4 | – | 43.7% | 33.1% | 25.4% | 3.47% (active) | 71.2% | 85.8% | 63.5% | 60.7% | 45.9% | 34% | 27.9% | – | – | 19.7% | –
O=C(Nc1cccc([N+](=O)[O-])c1)Nc1cccc([N+](=O)[O-])c1 | 40.9% | 107% | 52 | 50.8% | 12.7% | 55% | 29.9% | 51.3% | 60.3% | 53.9% | 50.4% | 70.3% | 46.6% | – | – | – | 15.5% | 9.18% (active) | 39%
COc1cc(NS(=O)(=O)c2ccc(N)cc2)ncn1 | 120% | 104% | 99.8 | – | 99.8% | 103% | 99.1% | 94.3% | 121% | 160% | 102% | 93.8% | 86.2% | – | 94.6% | 106% | 105% | 99.6% | 130%
O=C(Nc1cccc(-n2ccc3c(NC(=O)c4ccccc4)nccc32)c1)Nc1cc(C(F)(F)F)cc(C(F)(F)F)c1 | -16.3% (active) | 38.7% | 20.5 | 0.587% (active) | 11.1% | -82.1% (active) | 11.6% | 22.5% | 35.4% | -11.9% (active) | 19% | 12.7% | 12.1% | 8.65% (active) | 15.3% | 16.4% | -4.29% (active) | 7.11% (active) | –
O=C(Nc1ccc(-n2cc(-c3ccncc3)c(-c3ccc(O)c(Cl)c3)n2)cc1)Nc1ccc(Cl)c(C(F)(F)F)c1 | 47.9% | 28% | 27.7 | 5.79% (active) | 1.79% (active) | -73.6% (active) | 9.18% (active) | 16.6% | 20.1% | -42.2% (active) | 19.5% | 19.1% | 13.6% | 13.2% | -3.83% (active) | 63.5% | 7.92% (active) | 9.62% (active) | –
O=c1c2ccccc2sc2c(N3CCCC3)nc3ccccc3c12 | 92.3% | 86.6% | 95.9 | – | 83.4% | 92.6% | 79% | 85.9% | 120% | 127% | 103% | 91.3% | 97% | 98.6% | – | 73% | 92.1% | 102% | –
S=c1ssnc1-c1ccccn1 | 33.6% | 36.6% | 47.8 | 28.9% | 32.9% | 16.7% | 34.5% | 6.73% (active) | 52.2% | 31.6% | 65.2% | 38% | -40.8% (active) | 15.4% | – | 13% | -6.05% (active) | 0.997% (active) | 40.1%
